Molecules are shown by their SMILES. Inconclusive results are not listed. Active and inactive are the calls of the source. How the source made its calls: active means hit-call score of the fitted dose curve at least 0.9, where 1 is the maximum; inconclusive means response in the unintended direction; inactive means score below 0.9.

The term AC50 denotes the concentration giving half of the maximal activity seen.

Assay [1] deals with human Protein Tyrosine Phosphatase Receptor Type F (PTPRF), PTPRF (gene 5792) (UniProt P10586). Briefly: NVS_ENZ_hPTPRF: NovaScreen (NVS) Enzymatic Assay for human Protein Tyrosine Phosphatase Receptor Type F (PTPRF) (AID 2283213). In short, it runs like this: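 Cell-free fluorescence enzyme assay with recombinant protein and substrate; product separated by electrophoretic mobility shift. Read 1 h after dosing, single 25 uM duplicate screen, then concentration-response up to 50 uM; loss of signal vs DMSO.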
Chain of human Protein Tyrosine Phosphatase Receptor Type F (PTPRF), PTPRF (gene 5792) (P10586 whole entry, looked up): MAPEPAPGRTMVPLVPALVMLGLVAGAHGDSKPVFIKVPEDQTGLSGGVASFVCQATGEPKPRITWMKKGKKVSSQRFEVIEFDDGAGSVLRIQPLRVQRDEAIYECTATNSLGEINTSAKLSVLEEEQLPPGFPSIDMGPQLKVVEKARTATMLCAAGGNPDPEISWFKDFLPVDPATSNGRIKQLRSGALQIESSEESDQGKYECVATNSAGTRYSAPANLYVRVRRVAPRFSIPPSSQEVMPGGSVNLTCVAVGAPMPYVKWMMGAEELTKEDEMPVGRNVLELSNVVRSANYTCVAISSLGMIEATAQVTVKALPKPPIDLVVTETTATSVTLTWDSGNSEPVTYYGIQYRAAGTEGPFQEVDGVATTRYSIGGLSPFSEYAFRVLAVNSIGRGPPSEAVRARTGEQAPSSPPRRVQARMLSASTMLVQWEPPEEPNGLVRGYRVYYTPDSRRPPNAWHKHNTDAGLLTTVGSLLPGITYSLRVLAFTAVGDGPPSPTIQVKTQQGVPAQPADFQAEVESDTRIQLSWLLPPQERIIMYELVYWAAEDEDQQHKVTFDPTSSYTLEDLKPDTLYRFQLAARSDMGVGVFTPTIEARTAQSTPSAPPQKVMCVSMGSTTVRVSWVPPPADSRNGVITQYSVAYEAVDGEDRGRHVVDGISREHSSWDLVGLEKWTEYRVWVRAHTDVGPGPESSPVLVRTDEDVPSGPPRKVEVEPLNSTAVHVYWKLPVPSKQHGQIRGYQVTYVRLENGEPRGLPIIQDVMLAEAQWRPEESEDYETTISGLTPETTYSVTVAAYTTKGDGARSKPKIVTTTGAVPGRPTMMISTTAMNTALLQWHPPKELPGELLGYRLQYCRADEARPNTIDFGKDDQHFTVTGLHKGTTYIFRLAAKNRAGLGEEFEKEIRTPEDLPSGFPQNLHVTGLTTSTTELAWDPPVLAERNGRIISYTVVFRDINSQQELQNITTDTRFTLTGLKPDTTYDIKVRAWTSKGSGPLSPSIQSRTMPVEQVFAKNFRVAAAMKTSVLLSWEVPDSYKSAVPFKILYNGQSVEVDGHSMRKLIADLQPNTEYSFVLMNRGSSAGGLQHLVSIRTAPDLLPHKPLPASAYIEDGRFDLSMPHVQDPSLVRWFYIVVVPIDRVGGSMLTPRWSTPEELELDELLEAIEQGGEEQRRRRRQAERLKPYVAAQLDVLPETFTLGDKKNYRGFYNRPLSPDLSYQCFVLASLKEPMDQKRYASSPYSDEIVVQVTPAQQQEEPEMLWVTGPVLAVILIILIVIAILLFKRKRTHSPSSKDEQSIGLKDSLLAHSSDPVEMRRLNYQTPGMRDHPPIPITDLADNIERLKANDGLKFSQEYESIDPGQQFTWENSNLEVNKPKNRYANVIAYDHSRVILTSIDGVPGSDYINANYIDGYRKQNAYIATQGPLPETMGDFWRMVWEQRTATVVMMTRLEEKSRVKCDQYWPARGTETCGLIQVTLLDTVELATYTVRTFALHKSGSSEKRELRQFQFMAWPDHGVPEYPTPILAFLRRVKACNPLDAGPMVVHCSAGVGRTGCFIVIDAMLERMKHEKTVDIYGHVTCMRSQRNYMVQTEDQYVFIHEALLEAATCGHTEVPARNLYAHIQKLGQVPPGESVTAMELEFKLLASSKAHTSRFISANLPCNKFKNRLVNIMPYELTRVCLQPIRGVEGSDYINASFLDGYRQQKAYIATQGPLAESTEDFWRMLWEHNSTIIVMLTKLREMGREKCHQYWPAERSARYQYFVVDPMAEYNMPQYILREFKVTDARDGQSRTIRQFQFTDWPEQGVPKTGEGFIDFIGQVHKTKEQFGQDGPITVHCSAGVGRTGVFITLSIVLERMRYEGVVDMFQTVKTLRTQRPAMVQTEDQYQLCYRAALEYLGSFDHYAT

For assay [2], the target named is human Protein Tyrosine Phosphatase Non-receptor Type 1 (PTPN1), PTPN1 (gene 5770) (UniProt P18031). In words: NVS_ENZ_hPTPN1: NovaScreen (NVS) Enzymatic Assay for human Protein Tyrosine Phosphatase Non-receptor Type 1 (PTPN1) (AID 2283201). A digest of the protocol:
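Chemicals were first tested in duplicate at 25 uM, and those passing threshold went on to singleton concentration series topping at 50 uM. Recombinant enzyme, specific substrate, product separated by mobility shift, fluorescence read at 1.33 h; activity loss relative to DMSO.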

Assay [3] has as its target human Phosphatase and Tensin Homolog (PTEN), PTEN (gene 5728) (UniProt P60484). In words: NVS_ENZ_hPTEN: NovaScreen (NVS) Enzymatic Assay for human Phosphatase and Tensin Homolog (PTEN) (AID 2283203). A digest of the protocol: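 Loss of fluorescent product signal after mobility-shift separation reports PTEN activity, recombinant human enzyme, 1 h after compound addition. Single 25 uM duplicate screen, then concentration-response on actives; DMSO baseline.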

Assay [4] has as its target Tyrosine-protein phosphatase non-receptor type 12 (Homo sapiens) (UniProt Q05209). Briefly: NVS_ENZ_hPTPN12: NovaScreen (NVS) Enzymatic Assay for human Protein Tyrosine Phosphatase Non-receptor Type 12 (PTPN12) (AID 2283204). In short, it runs like this: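 Single-concentration duplicates (25 uM) preceded singleton concentration-response up to 50 uM for chemicals passing threshold. Cell-free recombinant PTPN12 activity was read 1.33 h after dosing via fluorescence after mobility-shift separation; loss of signal versus DMSO.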

Assay [5] concerns the target human Protein Tyrosine Phosphatase Non-receptor Type 9 (PTPN9), PTPN9 (gene 5780) (UniProt P43378). In words: NVS_ENZ_hPTPN9: NovaScreen (NVS) Enzymatic Assay for human Protein Tyrosine Phosphatase Non-receptor Type 9 (PTPN9) (AID 2283209). A digest of the protocol: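 Sf9-expressed enzyme in a cell-free assay, fluorescence read 1.33 h after dosing with mobility-shift separation of substrate and product. Tested at 25 uM in duplicate, then up to 50 uM; signal loss versus DMSO.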

In assay [6] the target is human Protein Tyrosine Phosphatase Receptor Type B (PTPRB), PTPRB (gene 5787) (UniProt P23467). Briefly: NVS_ENZ_hPTPRB: NovaScreen (NVS) Enzymatic Assay for human Protein Tyrosine Phosphatase Receptor Type B (PTPRB) (AID 2283211). A digest of the protocol: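 Recombinant human PTPRB with a fluorescent substrate, product separated by electrophoretic mobility shift; read 1 h after dosing. Primary screen in duplicate at 25 uM; actives then retested in concentration series; loss of signal versus DMSO.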

Assay [7] addresses human Protein Tyrosine Phosphatase Receptor Type M (PTPRM), PTPRM (gene 5797) (UniProt P28827). In words: NVS_ENZ_hPTPRM: NovaScreen (NVS) Enzymatic Assay for human Protein Tyrosine Phosphatase Receptor Type M (PTPRM) (AID 2283215). A digest of the protocol: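 Read-out is fluorescence after electrophoretic separation of substrate and product, taken 1.33 h post-dosing with recombinant enzyme. Compounds screened at 25 uM in duplicate, then concentration series for actives; activity as signal loss relative to DMSO.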

Assay [8] concerns the target human Raf-1 Proto-Oncogene, serine/threonine Kinase (RAF1), RAF1 (gene 5894) (UniProt P04049). Briefly: NVS_ENZ_hRAF1: NovaScreen (NVS) Enzymatic Assay for human Raf-1 Proto-Oncogene, serine/threonine Kinase (RAF1) (AID 2283216). A digest of the protocol:
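Single-point screening at 25 uM (duplicate), followed by singleton concentration-response to 50 uM maximum for chemicals exceeding threshold. Enzyme activity from fluorescent substrate-product mobility-shift separation after 1 h, relative to DMSO.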

In the next assay the target is PPP2CA (gene 5515) (UniProt P67775). Briefly: NVS_ENZ_hPPP2CA: NovaScreen (NVS) Enzymatic Assay for human Protein Phosphatase 2 Aatalytic subunit Alpha (PPP2CA) (AID 2283199). A digest of the protocol: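 Cell-free phosphatase activity: fluorescent substrate turnover by recombinant human enzyme, resolved by mobility shift at 1.33 h. Compounds passing the 25 uM duplicate primary screen were rerun in singleton series with a 50 uM top concentration.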

Assay [9] has as its target Serine/threonine-protein phosphatase PP1-alpha catalytic subunit (Homo sapiens) (UniProt P62136). Briefly: NVS_ENZ_hPPP1CA: NovaScreen (NVS) Enzymatic Assay for human Protein Phosphatase 1 Aatalytic subunit Alpha (PPP1CA) (AID 2283200). In short, it runs like this: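 Chemicals were first screened in duplicate at 25 uM, and those passing threshold (e.g. 30% inhibition) were run as concentration series to 50 uM. Cell-free recombinant protein, 1.33 h read, fluorescent substrate/product mobility-shift detection, normalised to DMSO.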

For assay [10], the target named is human Phosphoinositide 3-kinase alpha (PI3Ka), PIK3CA (gene 5290) (UniProt P42336). Briefly: NVS_ENZ_hPI3Ka: NovaScreen (NVS) Enzymatic Assay for human Phosphoinositide 3-kinase alpha (PI3Ka) (AID 2283196). In short, it runs like this: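 Enzyme activity as fluorescence after mobility-shift separation of substrate and product, 1 h reaction, recombinant human PI3Kα; concentration-response to 50 uM max for chemicals passing a 25 uM duplicate screen.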

Assay [11] addresses Tyrosine-protein phosphatase non-receptor type 11 (Homo sapiens) (UniProt Q06124). Briefly: NVS_ENZ_hPTPN11: NovaScreen (NVS) Enzymatic Assay for human Protein Tyrosine Phosphatase Non-receptor Type 11 (PTPN11) (AID 2283202). In short, it runs like this:
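Compounds first tested in duplicate at 25 uM; those reaching ~30% inhibition rerun in singleton concentration-response, top 50 uM. Phosphatase activity measured after 0.5 h by fluorescence with mobility-shift separation, relative to DMSO.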

For assay [12], the target named is Tyrosine-protein phosphatase non-receptor type 13 (Homo sapiens) (UniProt Q12923). Briefly: NVS_ENZ_hPTPN13: NovaScreen (NVS) Enzymatic Assay for human Protein Tyrosine Phosphatase Non-receptor Type 13 (PTPN13) (AID 2283205). In short, it runs like this: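 Screened first at a single 25 uM in duplicate; compounds passing the threshold (e.g. 30% inhibition) were rerun in concentration series, top 50 uM. Recombinant enzyme, fluorescent substrate, mobility-shift separation, 0.5 h read. Data fitted as inhibition relative to DMSO.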

For assay [13], the target named is Tyrosine-protein phosphatase non-receptor type 14 (Homo sapiens) (UniProt Q15678). Briefly: NVS_ENZ_hPTPN14: NovaScreen (NVS) Enzymatic Assay for human Protein Tyrosine Phosphatase Non-receptor Type 14 (PTPN14) (AID 2283206). A digest of the protocol: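 Fluorescent substrate turnover by recombinant human PTPN14 was measured 0.5 h after compound addition, with substrate and product separated by mobility shift. Single-point screening at 25 uM, then concentration-response up to 50 uM for chemicals meeting threshold (e.g., 30% inhibition).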

Assay [14] addresses human Protein Tyrosine Phosphatase Non-receptor Type 4 (PTPN4), PTPN4 (gene 5775) (UniProt P29074). In words: NVS_ENZ_hPTPN4: NovaScreen (NVS) Enzymatic Assay for human Protein Tyrosine Phosphatase Non-receptor Type 4 (PTPN4) (AID 2283208). In short, it runs like this:
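Screened in duplicate at 25 uM, with hits then titrated to a top concentration of 50 uM. Recombinant Sf9-derived PTPN4 turnover was read by fluorescence with electrophoretic separation, 1.33 h after compound addition. DMSO served as baseline.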

Assay [15] deals with human Protein Phosphatase, Mg2+/Mn2+ Dependent 1A (PPM1A), PPM1A (gene 5494) (UniProt P35813). Briefly: NVS_ENZ_hPPM1A: NovaScreen (NVS) Enzymatic Assay for human Protein Phosphatase, Mg2+/Mn2+ Dependent 1A (PPM1A) (AID 2283198). In short, it runs like this:
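Primary screen in duplicate at 25 uM, with actives then titrated to a maximum of 50 uM. Recombinant PPM1A dephosphorylation of fluorescent substrate measured at 1 h, with substrate and product separated by mobility shift; inhibition fitted against DMSO.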

Assay [16] deals with human Protein Tyrosine Phosphatase Non-receptor Type 6 (PTPN6), PTPN6 (gene 5777) (UniProt P29350). In words: NVS_ENZ_hPTPN6: NovaScreen (NVS) Enzymatic Assay for human Protein Tyrosine Phosphatase Non-receptor Type 6 (PTPN6) (AID 2283210). A digest of the protocol:
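Recombinant human PTPN6 from SF9 cells, enzyme activity followed by fluorescence after mobility-shift separation of substrate and product at 1.33 h. Chemicals first tested at a single 25 uM in duplicate, then confirmed across concentration series; loss of signal relative to DMSO.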

Chain of human Protein Tyrosine Phosphatase Non-receptor Type 1 (PTPN1), PTPN1 (gene 5770) (P18031 whole entry, looked up): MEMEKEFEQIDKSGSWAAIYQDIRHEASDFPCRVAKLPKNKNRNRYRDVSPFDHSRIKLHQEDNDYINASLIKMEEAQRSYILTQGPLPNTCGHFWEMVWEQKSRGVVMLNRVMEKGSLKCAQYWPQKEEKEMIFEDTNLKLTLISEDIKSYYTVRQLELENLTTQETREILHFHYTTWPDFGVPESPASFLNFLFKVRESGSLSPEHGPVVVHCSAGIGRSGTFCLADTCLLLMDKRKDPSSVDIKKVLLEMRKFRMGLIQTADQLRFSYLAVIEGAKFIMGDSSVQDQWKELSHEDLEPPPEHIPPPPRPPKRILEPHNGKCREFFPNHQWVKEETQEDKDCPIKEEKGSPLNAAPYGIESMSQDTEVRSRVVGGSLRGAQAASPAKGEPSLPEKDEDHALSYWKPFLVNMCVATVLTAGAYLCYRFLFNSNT
Chain of Serine/threonine-protein phosphatase PP1-alpha catalytic subunit (Homo sapiens) (P62136 whole entry, looked up): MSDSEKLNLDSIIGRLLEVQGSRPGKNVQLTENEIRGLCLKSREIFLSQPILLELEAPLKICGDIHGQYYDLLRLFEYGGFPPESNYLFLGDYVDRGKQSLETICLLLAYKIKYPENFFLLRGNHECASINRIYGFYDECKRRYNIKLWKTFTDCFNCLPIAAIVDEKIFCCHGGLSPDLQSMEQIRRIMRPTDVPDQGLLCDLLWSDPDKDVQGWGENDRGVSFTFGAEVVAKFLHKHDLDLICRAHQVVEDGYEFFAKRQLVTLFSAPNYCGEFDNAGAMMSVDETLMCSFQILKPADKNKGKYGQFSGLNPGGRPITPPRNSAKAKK
Chain of human Phosphatase and Tensin Homolog (PTEN), PTEN (gene 5728) (P60484 whole entry, looked up): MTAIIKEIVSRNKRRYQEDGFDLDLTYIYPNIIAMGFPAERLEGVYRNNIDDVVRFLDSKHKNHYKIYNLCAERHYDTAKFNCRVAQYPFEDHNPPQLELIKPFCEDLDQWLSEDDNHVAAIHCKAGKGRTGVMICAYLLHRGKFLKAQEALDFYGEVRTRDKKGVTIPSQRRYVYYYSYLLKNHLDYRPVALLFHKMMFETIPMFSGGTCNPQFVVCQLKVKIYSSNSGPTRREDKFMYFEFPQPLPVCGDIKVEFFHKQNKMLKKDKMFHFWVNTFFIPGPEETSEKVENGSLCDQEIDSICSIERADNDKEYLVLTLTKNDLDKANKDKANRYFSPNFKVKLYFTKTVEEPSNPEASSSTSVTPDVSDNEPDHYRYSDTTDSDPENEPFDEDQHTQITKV
Chain of human Protein Tyrosine Phosphatase Non-receptor Type 9 (PTPN9), PTPN9 (gene 5780) (P43378 whole entry, looked up): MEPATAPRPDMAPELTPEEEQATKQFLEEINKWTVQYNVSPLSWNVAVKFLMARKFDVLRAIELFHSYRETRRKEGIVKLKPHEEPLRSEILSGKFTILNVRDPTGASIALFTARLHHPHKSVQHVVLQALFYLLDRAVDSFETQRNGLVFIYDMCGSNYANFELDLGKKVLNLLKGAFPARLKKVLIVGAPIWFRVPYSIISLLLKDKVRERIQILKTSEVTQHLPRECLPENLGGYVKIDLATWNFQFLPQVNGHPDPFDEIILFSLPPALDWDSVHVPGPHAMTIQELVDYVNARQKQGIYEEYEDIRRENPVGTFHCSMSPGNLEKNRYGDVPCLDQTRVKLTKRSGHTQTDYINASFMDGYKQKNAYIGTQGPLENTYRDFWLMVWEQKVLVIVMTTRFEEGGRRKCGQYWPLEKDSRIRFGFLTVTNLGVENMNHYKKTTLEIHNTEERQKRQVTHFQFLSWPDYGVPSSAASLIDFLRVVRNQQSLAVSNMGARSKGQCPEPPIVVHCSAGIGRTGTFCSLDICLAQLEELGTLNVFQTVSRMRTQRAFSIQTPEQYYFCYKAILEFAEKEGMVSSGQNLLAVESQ
Chain of Tyrosine-protein phosphatase non-receptor type 12 (Homo sapiens) (Q05209 whole entry, looked up): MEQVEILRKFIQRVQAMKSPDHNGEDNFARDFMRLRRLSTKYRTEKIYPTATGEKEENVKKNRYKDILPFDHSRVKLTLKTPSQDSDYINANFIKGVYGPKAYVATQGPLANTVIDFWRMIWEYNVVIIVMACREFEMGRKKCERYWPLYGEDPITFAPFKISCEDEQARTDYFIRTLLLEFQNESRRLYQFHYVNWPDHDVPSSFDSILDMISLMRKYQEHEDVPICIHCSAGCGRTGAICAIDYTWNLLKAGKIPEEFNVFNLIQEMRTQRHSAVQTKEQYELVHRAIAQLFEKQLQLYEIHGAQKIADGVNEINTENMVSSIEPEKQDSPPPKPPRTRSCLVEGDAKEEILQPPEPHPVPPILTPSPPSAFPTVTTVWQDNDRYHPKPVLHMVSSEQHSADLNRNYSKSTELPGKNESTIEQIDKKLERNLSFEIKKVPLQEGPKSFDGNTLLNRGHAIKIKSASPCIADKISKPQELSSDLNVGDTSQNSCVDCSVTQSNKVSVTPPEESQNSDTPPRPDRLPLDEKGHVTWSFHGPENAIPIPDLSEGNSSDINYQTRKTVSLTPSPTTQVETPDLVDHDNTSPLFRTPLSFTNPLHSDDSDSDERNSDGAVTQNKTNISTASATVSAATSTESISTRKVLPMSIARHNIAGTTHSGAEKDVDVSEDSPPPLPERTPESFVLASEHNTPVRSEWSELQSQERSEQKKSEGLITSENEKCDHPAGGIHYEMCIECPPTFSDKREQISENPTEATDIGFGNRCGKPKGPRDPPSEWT
Chain of human Protein Tyrosine Phosphatase Non-receptor Type 6 (PTPN6), PTPN6 (gene 5777) (P29350 whole entry, looked up): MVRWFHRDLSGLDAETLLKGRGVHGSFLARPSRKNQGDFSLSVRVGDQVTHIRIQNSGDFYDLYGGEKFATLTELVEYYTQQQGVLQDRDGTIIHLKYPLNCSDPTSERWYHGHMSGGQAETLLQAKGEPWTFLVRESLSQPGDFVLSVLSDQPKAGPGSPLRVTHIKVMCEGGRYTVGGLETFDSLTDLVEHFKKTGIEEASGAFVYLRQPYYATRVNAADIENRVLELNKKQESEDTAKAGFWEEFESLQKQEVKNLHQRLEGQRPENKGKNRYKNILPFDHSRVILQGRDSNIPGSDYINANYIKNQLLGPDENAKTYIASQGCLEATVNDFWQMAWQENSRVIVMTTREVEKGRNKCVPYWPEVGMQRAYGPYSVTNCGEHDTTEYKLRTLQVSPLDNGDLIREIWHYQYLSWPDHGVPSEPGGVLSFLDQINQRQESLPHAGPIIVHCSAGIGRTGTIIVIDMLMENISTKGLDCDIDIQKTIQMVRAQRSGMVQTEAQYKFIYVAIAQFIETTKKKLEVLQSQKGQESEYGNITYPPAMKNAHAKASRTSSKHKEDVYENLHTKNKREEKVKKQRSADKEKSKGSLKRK

With `Oc1ccc(Cl)cc1Cl`, the call in assay [1] was inactive.

Regarding `O=C(O)C(F)(F)C(F)(F)C(F)(F)C(F)(F)C(F)(F)C(F)(F)C(F)(F)C(F)(F)F`, the compound was classed as inactive in assay [2], in [3], in assay [4], in [6], in [1] and in assay [7]. For the same compound, the result in assay [8] was inactive. Besides, the AC50 in assay [5] was 25 µM (active).

As for `Cc1cc(-c2ccc(N)c(C)c2)ccc1N`, the compound was called inactive (with PPP2CA (gene 5515); in [9]).

On to `CC1=C2C[C@H]3[C@@H](CC=C4C[C@@H](O)CC[C@@]43C)[C@@H]2CC[C@]12O[C@@H]1C[C@H](C)CN[C@H]1[C@H]2C`, for which the outcome in assay [10], in [2], in assay [11], in [4], in assay [13] and in assay [5] was inactive. Further, the AC50 in [12] was 6.4 µM (active); in [14], 16 µM (active).

Consider `Clc1ccc(C(c2ccccc2Cl)C(Cl)(Cl)Cl)cc1` (stereo not drawn), for which the result in [15] and in assay [9] was inactive.

With `C1CC2OC2CC1C1CO1` (stereo not drawn), the result in assay [5] and in [16] was inactive.

On to `C=CC(N)=O`, for which the outcome in [15] and in assay [1] was inactive.

Consider `Cc1cccc([N+](=O)[O-])c1`, for which the result in assay [9], in [3] and in assay [8] was inactive.

In the case of `CCOCCOC(C)=O`, the call in assay [2] and in [16] was inactive.

Take `O=S(=O)(O)C(F)(F)C(F)(F)C(F)(F)C(F)(F)C(F)(F)C(F)(F)F`: the call in assay [3], in assay [1] and in assay [7] was inactive.

The values are drawn from PubChem BioAssay (EPA / NIEHS).
